Here are results for 33 compounds from PubChem BioAssay AID720706 (Broad Institute, 2013).

Screen size: about 350,000 compounds; about 5,500 (1.6%) were called active.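 Rule for the calls: active = significant combined selectivity score with lowered wild-type GFP, culture density cut under 30%, mutant RFP and density less affected; inactive = any of these conditions unmet.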 Shown is part of a subset that was picked to be rich in actives.

The nature of this assay: reduced GFP signal of wild-type E. coli, primary screen, bacterial rRNA inhibitor project, GFP/RFP fluorescence, OD600, single point (AID 720706). The settings on record: E. coli WT GFP vs humanized-ribosome RFP mutants, 24 h; GFP signal change (wild-type ribosome): stronger effect = lower value, DMSO median 0, no signal -100; OD600 change: measured here: OD600 growth, DMSO median 0, no signal -100; RFP signal change: measured here: RFP humanized mutant strains, DMSO median 0, no signal -100, concentration not given here.
With `S=C(NCc1cccnc1)Nc1ccc(Cl)cc1Cl`, the GFP signal change (wild-type ribosome) was -27.1% (active), the OD600 change is -3.2% and the RFP signal change was -7.63%.

As to `COc1ccc(-c2ccc3n(c2=O)C[C@@H]2[C@@H](CO)[C@H](C(=O)Nc4ccccc4)[C@H]3N2C)cc1`, the GFP signal change (wild-type ribosome) was -5.3% (inactive), the OD600 change was determined as -0.765% and the RFP signal change is -2.67%.

On to `COc1ccc(NC(=O)N(C)C[C@H]2Oc3ccc(NC(=O)Nc4ccc5c(c4)OCO5)cc3C(=O)N([C@H](C)CO)C[C@H]2C)cc1`, for which the GFP signal change (wild-type ribosome) was 0.515% (inactive), the OD600 change was 4.81% and the RFP signal change was 0.195%.

Consider `CO[C@@H]1CN(C)C(=O)c2cc(NS(=O)(=O)c3ccc(C)cc3)ccc2OC[C@H](C)N(Cc2nccs2)C[C@@H]1C`, for which the GFP signal change (wild-type ribosome) is -2.96% (inactive), the OD600 change stood at -14.7% and the RFP signal change was 7.3%.

In the case of `C[C@H]1CN([C@@H](C)CO)C(=O)Cc2cc(NC(=O)Cc3ccccc3)ccc2O[C@H]1CN(C)S(=O)(=O)c1ccc(Cl)cc1`, the GFP signal change (wild-type ribosome) was 6.12% (inactive), the OD600 change is 0.505% and the RFP signal change came out at -2.09%.

As for `COc1ccccc1S(=O)(=O)N[C@@H]1C=C[C@H](CC(=O)N2CCN(C)CC2)O[C@@H]1CO`, the GFP signal change (wild-type ribosome) was 3.92% (inactive), the OD600 change is 11.8% and the RFP signal change is -3.5%.

Turning to `COc1cccc(S(=O)(=O)N2C[C@H](O)COC[C@H]3O[C@@H](CC(=O)N4CCN(c5ccccc5)CC4)CC[C@@H]32)c1`, the GFP signal change (wild-type ribosome) is -6.4% (inactive), the OD600 change came out at -3.12% and the RFP signal change was 2.98%.

In the case of `COc1ccc(Br)cc1/C=N/Nc1ccc(S(=O)(=O)Nc2ccccc2C(=O)O)cc1[N+](=O)[O-]`, the GFP signal change (wild-type ribosome) is -24.6% (active), the OD600 change is 15.1% and the RFP signal change is -1.87%.

For `COc1cccc(NS(=O)(=O)c2ccc(-c3coc(C)n3)cc2)c1`, the GFP signal change (wild-type ribosome) was -28.4% (active), the OD600 change is -10.5% and the RFP signal change is 9.54%.

On to `CN1C(=O)c2cc(NC(=O)C3CCC3)ccc2OC[C@@H]2O[C@@H](CC(=O)NCCc3ccncc3)CC[C@H]21`, for which the GFP signal change (wild-type ribosome) was 5.03% (inactive), the OD600 change turned out to be 10.1% and the RFP signal change was -1.17%.

For the compound `COc1ccc(NC(=O)N(C)C[C@@H]2Oc3ccc(NS(=O)(=O)c4ccc(Cl)cc4)cc3C(=O)N([C@H](C)CO)C[C@@H]2C)cc1`, the GFP signal change (wild-type ribosome) was -1.87% (inactive), the OD600 change is -3.81% and the RFP signal change is 4.46%.

Turning to `CCCCNC(=O)C1(O)c2ccccc2NC(=O)N1c1ccc(Cl)cc1` (centres undefined), the GFP signal change (wild-type ribosome) was -25.8% (active), the OD600 change is -20.4% and the RFP signal change was 0.114%.

`CCCC#Cc1ccc([C@@H]2[C@@H](CO)N3C(=O)CN(C(=O)Nc4ccc(F)cc4)C[C@@H]23)cc1`: the GFP signal change (wild-type ribosome) is -0.84% (inactive), the OD600 change was -38.9% and the RFP signal change is 19.5%.

Take `COc1cccc(NC(=O)N[C@H]2C=C[C@@H](CC(=O)Nc3ccc(-c4ccccc4)cc3)O[C@@H]2CO)c1`: the GFP signal change (wild-type ribosome) is -12.2% (inactive), the OD600 change amounted to -10.6% and the RFP signal change was determined as 2.22%.

As to `COc1ccc2c3c(n(C)c2c1)[C@@H](CO)N(Cc1ccccc1OC)CC31CN(CC2CCOCC2)C1`, the GFP signal change (wild-type ribosome) is 2.13% (inactive), the OD600 change was 1.76% and the RFP signal change is -0.161%.

As to `COc1ccc(/C=N/N(C)C2=NS(=O)(=O)c3ccccc32)cc1OC`, the GFP signal change (wild-type ribosome) was 14.8% (inactive), the OD600 change worked out at 9.54% and the RFP signal change is -0.4%.

On to `O=C(NC1CCC1)[C@@H]1[C@@H](CO)[C@@H]2Cn3c(ccc(/C=C/c4ccccc4)c3=O)[C@@H]2N1Cc1ccncc1`, for which the GFP signal change (wild-type ribosome) was -9.73% (inactive), the OD600 change turned out to be -7.87% and the RFP signal change was 7.36%.

As for `Cc1cc([N+](=O)[O-])ccc1NS(=O)(=O)c1ccccc1`, the GFP signal change (wild-type ribosome) was -10.6% (inactive), the OD600 change was -35.5% and the RFP signal change was -7.16%.

For the compound `Cc1cc(SCc2c(F)cccc2Cl)nc(=O)[nH]1`, the GFP signal change (wild-type ribosome) was -15.5% (inactive), the OD600 change was 0.505% and the RFP signal change was -0.535%.

For the compound `COC(=O)c1cccc(NC(=O)c2cccc(N3C(=O)CCC3=O)c2)c1`, the GFP signal change (wild-type ribosome) is 0.987% (inactive), the OD600 change was 9.02% and the RFP signal change was 0.607%.

Take `O=C(Nc1ccccc1F)N1CC(=O)N2[C@H](C1)[C@H](c1ccc(C#Cc3ccc(F)cc3)cc1)[C@@H]2CO`: the GFP signal change (wild-type ribosome) is -2.23% (inactive), the OD600 change is -44.6% and the RFP signal change was 20.2%.

`CC(C)NC(=O)N[C@@H]1CC[C@H](CC(=O)NC2Cc3ccccc3C2)O[C@H]1CO`: the GFP signal change (wild-type ribosome) is 1.59% (inactive), the OD600 change is 0.47% and the RFP signal change was -1.63%.

As to `O=C(C[C@@H]1CC[C@H]2[C@@H](COC[C@@H](O)CN2C(=O)c2ccc3c(c2)OCO3)O1)NC1Cc2ccccc2C1`, the GFP signal change (wild-type ribosome) is 1.47% (inactive), the OD600 change is -6.88% and the RFP signal change was -0.618%.

Regarding `O=C(NCCCc1ccccc1)C(=O)c1c[nH]c2ccccc12`, the GFP signal change (wild-type ribosome) is 0.21% (inactive), the OD600 change came to -1.22% and the RFP signal change is -2.69%.

As for `COc1ccc(CNC(=O)CN(Cc2ccccc2Cl)C(=O)c2csnn2)cc1`, the GFP signal change (wild-type ribosome) is 6.12% (inactive), the OD600 change is 13.2% and the RFP signal change worked out at 1.92%.

As for `CC(C)NC(=O)Nc1ccc2c(c1)C(=O)N([C@H](C)CO)C[C@@H](C)[C@H](CN(C)S(C)(=O)=O)O2`, the GFP signal change (wild-type ribosome) was 0.569% (inactive), the OD600 change was 1.03% and the RFP signal change was -2.66%.

As for `O=S(=O)(Nc1ccc(OC(F)(F)F)cc1)c1cccc2nonc12`, the GFP signal change (wild-type ribosome) was -39% (active), the OD600 change was -15.7% and the RFP signal change is -10.9%.

Turning to `COc1cc(Cl)ccc1OCc1cc(C(=O)N(C)CCc2c(C)n[nH]c2C)no1`, the GFP signal change (wild-type ribosome) is -23.6% (active), the OD600 change is -18.4% and the RFP signal change was found to be 4.51%.

Turning to `CCCOc1ccc(F)cc1-c1cc(C(=O)Nc2ccc(F)c(Cl)c2)[nH]n1`, the GFP signal change (wild-type ribosome) was -11.9% (inactive), the OD600 change came out at -20.4% and the RFP signal change was 8.72%.

As to `Clc1ccc(Nc2ccc3ccccc3n2)cc1`, the GFP signal change (wild-type ribosome) is -54.6% (active), the OD600 change was -30% and the RFP signal change amounted to -18%.

For the compound `COCCCNC(=O)/C=C/c1ccc(OCc2c(F)cccc2Cl)cc1`, the GFP signal change (wild-type ribosome) is -4.38% (inactive), the OD600 change is -2.58% and the RFP signal change turned out to be -3.12%.

Take `Cc1noc(C)c1S(=O)(=O)Nc1ccc2c(c1)C(=O)N([C@@H](C)CO)C[C@@H](C)[C@@H](CN(C)C)O2`: the GFP signal change (wild-type ribosome) is 5.72% (inactive), the OD600 change stood at -2.97% and the RFP signal change was -0.906%.

For the compound `CN(C)CCCNC(=O)C[C@H]1CC[C@H]2[C@@H](COC[C@H](O)CN2C(=O)c2ccncc2)O1`, the GFP signal change (wild-type ribosome) is 1.62% (inactive), the OD600 change is 1.82% and the RFP signal change was -2.93%.
